Sampled rows, rich in hits. Any-hit rate of the full collection: about 0.67%.
Vc quorum ag-1 – inducers of Vibrio cholerae quorum light production without autoinducers, primary screen, BH1578 luxS cqsA deficient, single point. AID 588436, 2011. activation, % at 18.7 µM. V. cholerae BH1578 lux reporter, luminescence, 6 h. hit rate 0.16% among 350,000; in the data active = activation mostly above about 9.7%, no sharp cut-off
RN4220 kill – growth inhibition of S. aureus RN4220, primary screen, OD600; 16 h; inhibition, % (test concentration not listed); hit rate 0.33% among 330,000; in the data active = inhibition above about 85%;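 also: plate controls were untreated cells for no effect and reference antibiotic for full effect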
ugtP null kill – growth inhibition of ugtP-null S. aureus, primary screen, RN4220 ugtP deletion, OD600; 16 h; growth inhibition, % (concentration not given with the values); hit rate 0.54% among 330,000; in the data active = growth inhibition above about 68%;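 also: plate controls were untreated wells for no effect and antibiotic for full effect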
TcdB inh – TcdB glycohydrolase inhibitors, primary screen, biochemical, single point, plate reader; hit rate 0.24% among 350,000; Toxin B (Clostridioides difficile), P18177; inhibition, % at 9.99 µM; TcdB glycohydrolase enzymatic assay; in the data active = inhibition above about 10%
Vc quorum ag-2 – V. cholerae lux activation without autoinducers – BH1578 luxS cqsA deficient, cherry-pick, plate reader, dose response. AID 602243, 2012. V. cholerae BH1578 lux reporter, luminescence, 6 h. shares compounds with Vc quorum ag-1. 620 tested, under 10 active. activation, % at 50 µM; call rule not given here
* marks the source's active call; other numbers are inactive results; i = inactive; · = no result given.

SMILES | Vc quorum ag-1 | RN4220 kill | ugtP null kill | TcdB inh | Vc quorum ag-2
O=C(c1ccc2c(c1)OCO2)N(Cc1ccco1)C1(C(=O)NC2CCCCC2)CCCCC1 | 16.7* | 5.9 | -4.3 | · | 0.2
Cc1ccc(C(=O)OCC(=O)Nc2ccccc2)cc1NC(=O)c1ccco1 | 6.6 | -0.4 | 5.7 | · | 0.4
Cc1ccc(C(=O)OCC(=O)NCC(F)(F)F)cc1C | 21.5 | 5.6 | 3.3 | 1.9 | 152.9
CC1CN(C(C)CO)C(=O)c2cccc(NS(=O)(=O)c3ccc(F)cc3)c2OC1CN(C)Cc1ccc(-c2ccccc2)cc1 (stereo not given) | · | 4.9 | 7.8 | · | ·
NC(=O)c1ccsc1NC(=O)COC(=O)c1ccc([N+](=O)[O-])o1 | 1.3 | 4.4 | 24.3 | 1.1 | ·
COC(=O)C1CCN(C(=O)CN(C)Cc2ccc(C(C)(C)C)cc2)CC1 | 40.9* | 7.0 | 3.9 | -1.4 | 11.2
COc1ccc(CCNC(=O)c2nnn(-c3ccc4c(c3)OCCO4)c2N)cc1OC | 7.6* | 3.0 | 3.0 | · | 1.3
Cc1cccc(C(=O)N2CCC(c3nc(-c4ccc(S(=O)(=O)N5CCOCC5)cc4)no3)CC2)c1 | i | 3.4 | -5.1 | · | ·
Cc1ccc2occ(C(c3nnnn3Cc3ccccc3)N3CCOCC3)c(=O)c2c1 (stereo not given) | 25.0* | -5.4 | -8.1 | · | 0.8
CC(=O)Nc1ccc2nc(-c3cccnc3)[nH]c2c1 | 75.4* | 1.0 | 7.5 | · | 1.9
O=C(c1ccccc1)c1ccc2ccccc2c1 | i | 6.5 | 18.2 | 0.3 | ·
Cc1ccc(N(C(C)C(=O)O)S(=O)(=O)c2c(C)[nH]c(=O)[nH]c2=O)cc1 (stereo not given) | -0.4 | 0.3 | -6.9 | 1.2 | ·
O=C(COC(=O)[C@H](Cc1c[nH]c2ccccc12)NC(=O)c1ccc(Cl)cc1)Nc1ccc2c(c1)OCO2 | 1.8 | -3.3 | -27.2 | · | -0.1
CC(C)(O)C=CC[C@](C)(O)C1CC[C@]2(C)C1C(OC1OC(CO)C(O)C(O)C1O)CC1[C@@]3(C)CCC(O)C(C)(C)C3C(O)C[C@]12C (stereo not given in full) | · | -1.1 | -1.4 | · | ·
CC1(NC(=O)C23CC4CC(CC(C4)C2)C3)CCS(=O)(=O)C1 (stereo not given) | 16.7* | 2.4 | 1.1 | · | 0.0
CCOC1OC(C(=O)O)=CC(C2CC2)C1CCCO (stereo not given) | · | 0.6 | -0.7 | · | ·
CC(=O)Nc1nonc1NC(C)=O | 25.8* | 4.8 | 5.5 | · | 0.6
Cc1cc(C(C)(C)C)oc1C(=O)OCC(=O)NC1CCCCC1 | 145.3* | 1.5 | 6.4 | -1.6 | 25.6
CC(=O)Oc1ccc2occ(C=Nc3cc(=O)[nH]c(=S)[nH]3)c(=O)c2c1 | · | 2.3 | 10.5 | · | ·
CCCCN1C(=S)NCC1C(C)CC (stereo not given) | · | 3.1 | -9.7 | · | ·
O=C(NN=C/C=C\c1ccco1)c1ccccn1 | · | 1.8 | 0.4 | · | ·
COCC#Cc1ccc2c(c1)O[C@H](CN(C)C(=O)CC1CC1)[C@H](C)CN([C@@H](C)CO)S2(=O)=O | · | · | · | 3.4 | ·
Cc1ccc(C(=O)OCC(=O)Nc2ccc(N(C)C)cc2)cc1NC(=O)c1ccco1 | -0.7 | -0.5 | 4.5 | · | ·
CC(=O)Oc1ccc(-c2ccc(C(=O)O)cc2)cc1 | 25.0* | 0.4 | 2.3 | · | -0.2
O=C(O)/C=C/c1ccc([N+](=O)[O-])o1 | -0.4 | 2.7 | 27.5 | -0.6 | ·
SMILES | Vc quorum ag-1 | RN4220 kill | ugtP null kill | TcdB inh | Vc quorum ag-2
CCCCNC(=O)OC1CC2CCN3C(=O)CCCC(C1CC)C23 (stereo not given) | · | 5.7 | 5.0 | · | ·
COC(=O)C(C)N(c1ccc(C)cc1)S(=O)(=O)c1c(C)[nH]c(=O)[nH]c1=O (stereo not given) | 110.7* | 1.3 | 6.1 | 1.5 | 0.2
Cc1ccc(S(=O)(=O)NN=C2CC(c3ccccc3)Oc3ccccc32)cc1[N+](=O)[O-] (stereo not given) | · | -0.1 | -1.0 | · | ·
CCOC1OC(C(=O)N2CCCCCCC2)=CC(c2ccc3c(c2)OCO3)C1CCCO (stereo not given) | · | -1.4 | -4.5 | · | ·
CC(=O)c1cc2c(cc1NS(=O)(=O)c1ccccc1)OCO2 | 14.3 | 4.0 | -0.1 | · | 0.0
Cn1cccc1C(=O)OCc1cc(-c2ccco2)on1 | 31.0* | 10.8 | 7.8 | -2.7 | 39.4
Cc1cc(C)c(S(C)(=O)=O)c(Oc2ccc(C(C)(C)C)cc2)n1 | 12.5 | -16.9 | 7.4 | · | 0.1
CN(Cc1ccc(C(C)(C)C)cc1)C(=O)C1CCN(C(=O)Nc2ccccc2)CC1 | -0.3 | 0.3 | -1.8 | 3.0 | ·
C[C@H]1c2cccc(O)c2C(O)=C2C(=O)[C@]3(O)C(O)=C(C(N)=O)C(=O)[C@@H](N(C)C)C3[C@@H](O)C21 (stereo not given in full) | -0.2 | · | · | -0.8 | ·
CC(C)Cn1c(CN2CCN(C)C(CCO)C2)nc2ccccc21 (stereo not given) | 72.0* | -1.5 | -0.2 | 0.6 | -0.1

Assay outcomes: PubChem, several laboratories
